Measurements: PubChem BioAssay
For some assays here: Measured potencies and affinities stand elsewhere. Inconclusive results are not listed. The list shows a part of the results. Calls of active or inactive are those of the source.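 Rule for the calls, unless noted: active = a dose-response fit showing signal loss, with half-maximal concentration no higher than twice the top tested dose; inconclusive = flat fit between 30% and 70% signal loss, or poor fit; inactive = the rest.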

What was measured:
[1] = Cryptococcus neoformans growth inhibition, dose response, Alamar Blue, cherry-picks (AID 686998;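 active = falling signal with fitted half-maximal potency no higher than twice the top valid tested dose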)
[2] = HepG2 cell cytotoxicity, dose response, cytotoxicity control, cherry-picks, set 2 (AID 687002)
[3] = HeLa cell cytotoxicity, dose response, cytotoxicity control, ATP luminescence, cherry-pick samples (AID 687004;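 active = a fitted half-maximal concentration no higher than twice the top valid tested dose, with signal falling as cells die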;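 note: 0% = neutral control median and -100% = staurosporine 10 µM control median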)
[4] = inducers of Cryptococcus neoformans cell lysis, dose response, AK release luminescence, cherry-picks (AID 687000;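 active = fitted dose curve reaches 40% lysis signal rise at or below the highest valid concentration tested for that sample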;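 note: luminescent detection of adenylate kinase leaking from lysed yeast; 0% = median neutral control signal and 100% = double that signal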)
[5] = Ring1 mRNA increase in mouse ESCs, confirmation, esBAF inhibitor project, cell-based, mouse ESC, RT-qPCR, cherry-pick (AID 743176;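 active = Ring1 gene expression raised more than 2-fold over untreated cells in both replicates at either tested dose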;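 note: Ring1 transcript normalised to actin housekeeping signal by TaqMan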); settings: mouse ESC E14, Ring1 mRNA RT-qPCR fold change, stronger effect = higher value
[6] = Fgf4 mRNA decrease in mouse ESCs, confirmation, esBAF inhibitor project, cell-based, mouse ESC, RT-qPCR, cherry-pick (AID 743177;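 active = Fgf4 expression under 0.8 fold of control in both repeat measurements at one or both tested doses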;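 note: Fgf4 transcript normalised to actin in duplex TaqMan qPCR; cells exposed to compound for 24 h before lysis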); settings: mouse ESC E14, Fgf4 mRNA qPCR fold change, stronger effect = lower value
[7] = esBAF inhibition via Bmi1 de-repression, confirmation, cell-based, RT-qPCR, mouse ESC, single point, cherry-pick (AID 743180;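 active = Bmi1 expression fold change above 6 at either tested concentration, seen in replicate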); settings: mouse ESC E14, Bmi1 mRNA qPCR fold, stronger effect = higher value
[8] = A549 cell cytotoxicity, cytotoxicity control, plate reader, single point, cherry-pick (AID 743188; call rule not given here); settings: at 25 µM
[9] = HepG2 cell cytotoxicity, cytotoxicity control, plate reader, single point, cherry-pick (AID 743189; in the data active = activity change below about -50%); settings: at 25 µM, stronger effect = lower value
[10] = HEK293 cell cytotoxicity, cytotoxicity control, plate reader, single point, cherry-pick (AID 743190; in the data active = activity change below about -38%, passing the limit was not always enough); settings: at 25 µM

C[C@H](CO)N1C[C@H](C)[C@H](CN(C)C(=O)Nc2cccc3ccccc23)Oc2ccc(NC(=O)Cc3ccccc3)cc2CC1=O
outcome [1]: inactive | outcome [2]: inactive | outcome [3]: inactive

CC(C)C#Cc1ccc([C@@H]2[C@H](CO)N3CCCCN(C(=O)c4ccc5c(c4)OCO5)C[C@@H]23)cc1
outcome [1]: inactive | outcome [2]: inactive | outcome [3]: inactive

CNC[C@@H]1OCCCC[C@@H](C)Oc2ccc(NS(=O)(=O)c3ccc(Cl)cc3)cc2C(=O)N([C@H](C)CO)C[C@H]1C
outcome [1]: inactive | outcome [2]: inactive | outcome [3]: inactive

C[C@@H]1CN([C@@H](C)CO)C(=O)c2cc(NC(=O)Nc3ccccc3)ccc2O[C@@H]1CN(C)C(=O)Nc1cccc2ccccc12
outcome [1]: inactive | outcome [2]: inactive

C[C@@H]1CCCCO[C@@H](CN(C)C(=O)CCCN(C)C)[C@@H](C)CN([C@H](C)CO)C(=O)c2cc(NC(=O)Cc3ccccc3)ccc2O1
outcome [1]: inactive | outcome [2]: inactive | outcome [3]: inactive

C[C@H]1CN([C@@H](C)CO)S(=O)(=O)c2ccc(Br)cc2O[C@@H]1CN(C)C(=O)CCN1CCCCC1
outcome [1]: inactive | outcome [2]: inactive | outcome [3]: inactive

C[C@H](CO)N1C[C@H](C)[C@H](CN(C)Cc2ccc(-c3ccccc3)cc2)Oc2c(NC(=O)c3ccncc3)cccc2C1=O
outcome [1]: inactive | outcome [2]: inactive

CC(C)NC(=O)N[C@H]1CC[C@@H](CCNC(=O)C2CC2)O[C@H]1CO
outcome [1]: inactive | outcome [2]: inactive | outcome [3]: inactive

O=C(C[C@@H]1CC[C@H]2[C@@H](COC[C@H](O)CN2Cc2ccc(Oc3ccccc3)cc2)O1)Nc1nccs1
outcome [1]: inactive | outcome [2]: inactive

COc1ccc(C2=Nc3ccccc3NC(=O)C2N(C(=O)c2cc3ccccc3[nH]2)c2ccccc2)cc1 (stereo not drawn)
outcome [1]: inactive | outcome [4]: inactive | outcome [2]: inactive | fold change ([5]; Ring1 fold increase, at 7 µM): 1.31 | fold change ([5]; at 33 µM): 0.913 (inactive) | Fgf4 expression fold change ([6]; Fgf4 expression, at 7 µM): 1.01 | Fgf4 expression fold change ([6]; at 33 µM): 0.976 (inactive) | fold change ([7]; Bmi1 de-repression, at 7 µM): 1.36 | fold change ([7]; at 33 µM): 1.54 (inactive) | cell viability change % (negative = cytotoxic) [8]: 6.45% (inactive) | activity change, negative = inhibition [9]: -23.1% (inactive) | activity change, negative = inhibition [10]: -16.6% (inactive)

N#Cc1ccc(C23CC4(C2)[C@H](CN(Cc2ccc(C(F)(F)F)cc2)[C@@H]4c2ccccc2)C3c2ccc(C(F)(F)F)cc2)cc1 (stereo partly drawn)
outcome [1]: inactive | outcome [2]: inactive | outcome [3]: inactive

COc1ccc(S(=O)(=O)N[C@H]2C=C[C@H](CC(=O)N3CCC(Cc4ccccc4)CC3)O[C@@H]2CO)cc1
outcome [1]: inactive | outcome [2]: inactive | outcome [3]: inactive

C[C@@H]1CN([C@H](C)CO)S(=O)(=O)c2ccc(C#CC3CC3)cc2O[C@H]1CN(C)CC1CCOCC1
outcome [1]: inactive | outcome [2]: inactive

CC(C)NC(=O)Nc1ccc2c(c1)C(=O)N([C@@H](C)CO)C[C@H](C)[C@@H](CN(C)S(=O)(=O)c1cccs1)OCCCC[C@H](C)O2
outcome [1]: inactive | outcome [2]: inactive | outcome [3]: inactive

C[C@@H]1CCCCO[C@H](CN(C)S(=O)(=O)c2cccs2)[C@@H](C)CN([C@@H](C)CO)C(=O)c2cc(NC(=O)CCC(F)(F)F)ccc2O1
outcome [1]: inactive | outcome [2]: inactive | outcome [3]: inactive

COc1cccc(-c2ccc3c(c2)[C@H]2[C@H](CCN2C(=O)Cc2ccncc2)[C@H](CO)N3C)c1
outcome [1]: inactive | outcome [2]: inactive

C[C@H]1CN([C@@H](C)CO)C(=O)c2cccc(NS(=O)(=O)c3ccc(Cl)cc3)c2O[C@@H]1CN(C)CC1CC1
outcome [1]: inactive | outcome [2]: inactive | outcome [3]: inactive

Cc1cccc(C)c1NC(=O)CN(C)C(=O)C1CCCCC1
outcome [1]: inactive | outcome [2]: inactive | outcome [3]: inactive

CCCNC(=O)C[C@@H]1CC[C@@H]2[C@H](COc3ccc(NC(=O)CCC)cc3C(=O)N2C)O1
outcome [1]: inactive | outcome [2]: inactive

CC(C)NC(=O)Nc1ccc2c(c1)CC(=O)N([C@@H](C)CO)C[C@@H](C)[C@H](CN(C)C(=O)Nc1ccc3c(c1)OCO3)O2
outcome [1]: inactive | outcome [2]: inactive | outcome [3]: inactive

C[C@@H]1CCCCO[C@@H](CN(C)C(=O)Nc2ccc3c(c2)OCO3)[C@@H](C)CN([C@H](C)CO)C(=O)c2cc(NC(=O)Nc3cccc4ccccc34)ccc2O1
outcome [1]: inactive | outcome [2]: inactive | outcome [3]: inactive

COc1ccc(CN(C)C[C@H]2Oc3ccc(NC(=O)Nc4ccc(F)cc4)cc3CC(=O)N([C@@H](C)CO)C[C@@H]2C)cc1
outcome [1]: inactive | outcome [2]: inactive

Cc1noc(C)c1NC(=O)Nc1ccc2c(c1)C(=O)N([C@@H](C)CO)C[C@H](C)[C@H](CN(C)S(=O)(=O)c1ccc(Cl)cc1)O2
outcome [1]: inactive | outcome [2]: inactive | outcome [3]: inactive

CC(C)CC#Cc1cnc2c(c1)C(=O)N([C@H](C)CO)C[C@H](C)[C@H](CN(C)C(=O)c1cccnc1)O2
outcome [1]: inactive | outcome [2]: inactive | outcome [3]: inactive

CCC(=O)N(C)C[C@@H]1Oc2cc(C#CC(C)(C)O)ccc2S(=O)(=O)N([C@H](C)CO)C[C@H]1C
outcome [1]: inactive | outcome [2]: inactive | outcome [3]: inactive

CCCC(=O)Nc1ccc2c(c1)C(=O)N(C)C[C@H](OC)[C@@H](C)CN(C(=O)c1cccnc1)[C@H](C)CO2
outcome [1]: inactive | outcome [2]: inactive | outcome [3]: inactive

O=C(c1ccco1)N1N=C(c2cccs2)CC1c1ccco1 (stereo not drawn)
outcome [4]: inactive | outcome [2]: inactive | outcome [3]: inactive

C[C@@H]1CN([C@H](C)CO)C(=O)c2cccc(NC(=O)c3ccncc3)c2O[C@H]1CN(C)C(=O)Nc1ccc(C(F)(F)F)cc1
outcome [4]: inactive | outcome [2]: inactive | outcome [3]: inactive

COCC(=O)N(C)C[C@H]1Oc2ncc(-c3ccccc3F)cc2C(=O)N([C@@H](C)CO)C[C@H]1C
outcome [1]: inactive | outcome [2]: inactive | outcome [3]: inactive

CCCn1c(=S)[nH]c2cc(Cl)ccc21
outcome [4]: inactive | outcome [2]: inactive | outcome [3]: inactive

C/C=C/c1ccc([C@@H]2[C@H]3CN(C(=O)Nc4ccc(OC)cc4)CCCCN3[C@H]2CO)cc1
outcome [4]: inactive | outcome [2]: inactive

Cc1cccc(NC(=S)NN(Cc2ccccc2)c2ccccc2)c1C
outcome [4]: inactive | outcome [2]: inactive

COC(=O)C1=C(C)N(Cc2ccc(Br)cc2)C(=S)NC1c1cccc(Br)c1 (stereo not drawn)
outcome [4]: inactive | outcome [2]: inactive
